From PubChem BioAssay
IL-1B inflam inh: blocks inflammasome-driven IL-1 beta release; THP-1 LPS/ATP IL-1B secretion, AlphaLISA, 16 h; active compounds read low; activity change, % at 57.5 µM; 4.7% of 360,000 active; AID 743279; in the data active = activity change below about -50%; inconclusive = mostly about -30% to -49%
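Secreted IL-1B measured by AlphaLISA bead assay after 16 h compound exposure of THP-1 cells; compounds (final up to 57.5 uM) added 1 h before LPS (250 ng/mL) and ATP (1.25 mM) stimulation; lower signal means less secretion.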
DT40 TDP1 no CPT: qHTS for Inhibitors of human tyrosyl-DNA phosphodiesterase 1 (TDP1): qHTS in cells in absence of CPT. DT40 Tdp1-/- hTDP1 cells, no CPT, ATP luminescence, 48 h. Potency, µM (series often up to 46.2 µM), for inactives: at the top dose activity change, negative = growth inhibition, most hits filed as inhibitors. 15% of 420,000 active; note: potency is the fitted concentration of half-maximal effect; nearly all actives have a fitted effect of over 55% in size
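Stably hTDP1-transfected Tdp1-null chicken DT40 cells were treated with library compounds minus camptothecin and grown for at least 48 hr at 37 °C, after which cellular ATP was quantified by luminescence.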
RORg inh: inhibitors of mouse ROR gamma transcriptional activity | Drosophila S2 Gal4-RORgamma UAS-luciferase reporter, 20 h | Potency, µM (top dose mostly 53.6 µM), without a hit: at the highest dose activity change, negative = inhibition, usual class: inhibitors | 5.4% of 310,000 active | AID 2551 | P51450; note: potency is the fitted concentration of half-maximal effect; nearly all actives have a fitted effect of over 60% in size
Target sequence (P51450 whole entry, looked up, the tested form may be a part): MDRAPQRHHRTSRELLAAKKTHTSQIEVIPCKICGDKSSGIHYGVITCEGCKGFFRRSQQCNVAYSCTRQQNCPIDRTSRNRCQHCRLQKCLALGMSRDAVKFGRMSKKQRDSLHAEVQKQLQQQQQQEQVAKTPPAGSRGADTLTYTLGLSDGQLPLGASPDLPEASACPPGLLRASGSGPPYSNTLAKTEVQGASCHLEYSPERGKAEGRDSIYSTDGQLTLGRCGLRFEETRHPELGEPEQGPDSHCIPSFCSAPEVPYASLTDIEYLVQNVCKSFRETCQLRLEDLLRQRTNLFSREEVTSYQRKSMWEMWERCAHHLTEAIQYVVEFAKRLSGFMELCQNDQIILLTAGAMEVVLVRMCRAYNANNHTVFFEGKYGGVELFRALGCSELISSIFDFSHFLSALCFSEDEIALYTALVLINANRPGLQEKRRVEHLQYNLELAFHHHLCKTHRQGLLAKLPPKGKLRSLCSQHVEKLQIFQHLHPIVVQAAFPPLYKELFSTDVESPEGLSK
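Stable Schneider cell line, Gal4 DNA-binding domain fused to ROR gamma, UAS-luciferase. Cmpd 1 hr RT → CuSO4 700 uM final → 20 hr RT → luciferase reagent 10 min → luminescence.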
ELG1 repair inh: blocks ELG1-dependent DNA repair in HEK293T cells; HEK293T ELG1-luciferase reporter, luminescence, 16 h; DNA damage induced by 5-fluorouridine; Potency, µM (highest dose often 46.1 µM), without a hit: top-dose activity change, negative = inhibition, hits mostly inhibitors; 2.3% of 330,000 active; AID 504467; note: potency is the fitted concentration of half-maximal effect; nearly all actives have a fitted effect of over 55% in size
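In this reporter screen, reduction of luminescence relative to DMSO vehicle indicated activity. Compounds and 5-fluorouridine were added together to 2,000 cells per well, incubated for 16 hr at 37 °C, then developed with ONE-Glo.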
VP16 counter: counter-screen for ROR gamma inhibitors: Gal4-VP16 reporter | Drosophila S2 Gal4-VP16 UAS-luciferase, luminescence, 20 h | Potency, µM (top dose mostly 53.6 µM), without a hit: at the highest dose activity, negative = inhibition, most hits filed as inhibitors | 3.5% of 310,000 active | AID 2546;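 note: Gal4-VP16 expression switched on by copper sulfate through the metallothionein promoter; potency is the fitted concentration of half-maximal effect; nearly all actives have a fitted effect of over 50% in size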
TDP1 cell CPT: DT40-hTDP1 cell growth loss with CPT. Potency, µM (top dose mostly 46.2 µM), without a hit: at the top dose activity change, negative = growth inhibition, most hits filed as inhibitors. AID 686979. chicken DT40 Tdp1-/-;hTDP1 cells + 20 nM CPT, ATP luminescence, 48 h. 12% of 420,000 active; note: potency is the fitted concentration of half-maximal effect; nearly all actives have a fitted effect of over 55% in size
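Chicken DT40 Tdp1-/- cells stably complemented with human TDP1 were seeded at 400 cells/well in medium containing 20 nM camptothecin, exposed to pin-transferred compounds, and grown at 37 °C for at least 48 hr. Viability was read as ATP luminescence.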
* hit, by the source's call; i = inactive; ? = inconclusive; . = no result given; [ ] = another dose, or the depositor's remark. Rows were chosen to be rich in hits. Some 21% of all compounds tested hit in one or more screens of this group. Unless noted, calls come from the whole dose curve; as a rule, active = well fitted curve in the direction sought with a large enough effect; inconclusive = small, poorly fitted or top-dose-only effect, or another doubt; inactive = no such curve, though single readings can be large; an effect the other way counts as inactive or inconclusive. % is set by controls: 0 for no effect and ±100 for the full control effect.

SMILES | IL-1B inflam inh | DT40 TDP1 no CPT | RORg inh | ELG1 repair inh | VP16 counter | TDP1 cell CPT
Cc1cc(Cl)c(OCCCN2CCCCC2)c(Br)c1 | -79* | ? | -35% | -24% | -2% | -7%
CC1CCN(C(=O)CSc2nc(N)c3c4c(sc3n2)CN(C)CC4)CC1 | -7 | 21µM* | 2% | 0% | -3% | ?
Nc1ccc(S(=O)(=O)N2CCOCC2)cc1 | . | 1% | . | . | . | 5%
Cc1ccnc(NCc2ccc(Cl)cc2)c1 | -58* | ? | -4% | 6% | -5% | ?
Cc1ccc(S(=O)(=O)N(C)C)cc1NC(=S)N1CCN(Cc2ccc3c(c2)OCO3)CC1 | 30 | 16µM* | 18% | 8.2µM* | -5% | 15µM*
CCn1nc(C)c(/C=N/NC(=O)c2ccc3c(c2)c(C)c(C)n3Cc2ccccc2)c1C | -3 | 10µM* | 4% | 0% | 9% | 10µM*
Cc1cccc(-c2noc(-c3ccccc3C(=O)NCc3ccco3)n2)c1 | ? | 21µM* | -18% | -1% | ? | 21µM*
Cc1cccc(C)c1NC(=O)c1csc([C@@H]2O[C@H](CO)[C@H](O)[C@H](O)[C@H]2O)n1 | 43 | -2% | . | . | . | 0%
CC(C)C1N(c2ccccc2)C(N)=C(C#N)C1(C#N)C#N (stereo unspecified) | -14 | 23µM* | 10% | -21% | 0% | ?
CCOc1ccc2nc(Cl)c(C3CC(c4ccc(C)cc4)=NN3C(=O)CCCC(=O)O)cc2c1 (stereo unspecified) | . | -7% | . | . | . | -8%
O=C(COc1ccccc1F)Nc1ccc(OCc2cc(=O)n3ccccc3n2)cc1 | . | -10% | . | . | . | 2%
O=C(Nc1ccn(CCCNCC(c2ccccc2)c2ccccc2)c(=O)n1)OCc1ccccc1 | ? | 23µM* | . | . | . | ?
Cc1ccn(CCC(=O)NC2CCCc3c2cnn3-c2cccc(C)c2C)n1 (stereo unspecified) | 10 | -1% | 15% | -2% | ? | ?
CC(=O)Nc1ccc(-c2cn3cc(C)ccc3n2)cc1 | -19 | 4% | 7.1µM* | ? | ? | 9%
COc1ccc(NC(=O)c2c(NCc3ccc(C)o3)sc3c2CCC(C)C3)cc1 (stereo unspecified) | . | 9.2µM* | . | . | . | 23µM*
CN(C)CCCN(C(=O)c1ccc2c(c1)OCCO2)c1nc2cc3c(cc2s1)OCO3 | i | -23% | -7% | -9% | 4% | ?
COc1ccc2cc3cc(C(=O)N4CCN(c5cccc(Cl)c5)CC4)sc3nc2c1 | . | -12% | . | . | . | -2%
COc1ccc(C(=O)CSc2nnc(CN3CCCCC3)n2-c2ccc(Cl)cc2)cc1OC | -13 | 21µM* | 32% | ? | -2% | ?
N#Cc1c(-c2ccc(Cl)cc2)cc(-c2ccccc2)nc1SCC(=O)O | 22 | ? | ? | -15% | -16% | 18µM*
Cc1cccc(COc2ccccc2C(=O)OCC(=O)N(C)c2c(N)n(Cc3ccccc3)c(=O)[nH]c2=O)c1 | -15 | ? | 4% | 21µM* | 0% | ?
CCN1C/C(=C\c2cc(OC)c(OC)c(OC)c2)C2=NN(c3ccccc3)C(c3cc(OC)c(OC)c(OC)c3)C2C1 (stereo unspecified) | 17 | 5.8µM* | . | . | . | 6.5µM*
COc1ccc(CN(C)C(=O)/C=C/[C@H]2O[C@@H](n3cnc4c(N)ncnc43)[C@H](O)[C@@H]2O)cc1OC | 24 | -6% | . | . | . | -14%
O=C(Nn1cnc2ccccc2c1=O)c1c(F)cccc1F | 13 | -16% | 8% | 7% | 2% | 3%
Cc1ccc(-c2cn3c(n2)sc2cc(C(=O)NCCC4=CCCCC4)ccc23)c(C)c1 | . | 16µM* | . | . | . | 16µM*
CCN(Cc1ccccc1)c1ncnc2c1nnn2C | . | -21% | . | . | . | -10%
SMILES | IL-1B inflam inh | DT40 TDP1 no CPT | RORg inh | ELG1 repair inh | VP16 counter | TDP1 cell CPT
C[C@@H]1CCCCO[C@H](CN(C)C(=O)Nc2ccc3c(c2)OCO3)[C@@H](C)CN([C@H](C)CO)C(=O)c2cc(NS(=O)(=O)c3ccc(F)cc3)ccc2O1 | -29 | 21µM* | . | . | . | ?
Cc1[nH]c2ccc(-c3n[nH]c(=S)n3Cc3ccccc3)cc2c1C | -57* | 16µM* | 10µM* | 15% | -14% | 23µM*
Cc1ccc(S(=O)(=O)Nc2ccc(Cl)cc2O)cc1 | -21 | ? | . | . | . | ?
Cn1c(CSc2ccccc2)c(C#N)c2ccccc21 | -15 | -27% | -10% | ? | -10% | -3%
CCN1C(=O)[C@H]2[C@H]3[C@H](O)[C@H](O)C/C(=N/NC(=O)OCc4ccccc4)[C@H]3CC[C@@H]2C1=O | . | . | 5%[10 µM] | . | -8%[10 µM] | .
COc1ccc2oc(=Nc3cc(F)ccc3F)c(C(N)=O)cc2c1 | -4 | 4.6µM* | 40% | -4% | -10% | 4.1µM*
Cc1ccc(-c2noc(CSc3nnc(Cc4ccccc4)n3-c3ccc(Cl)cc3)n2)cc1 | -24 | -30% | -8% | -14% | -9% | -15%
Cc1ccc(NC(=S)N=Nc2c(O)n(C)c3ccc(S(=O)(=O)N4CCOCC4)cc23)cc1 | -6 | 2.6µM* | 0.71µM* | -2% | 1µM* | 2.6µM*
